One assay in a line: probe aDKK1 binding to arrayed compounds – biochemical, biotinylated probe, 635/667 nm fluorescence, primary screen (AID 1099).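 Also: score merges 667nm spot fluorescence with signal to noise across triplicate slides; reference of the scale not given here.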 As to conditions: small-molecule microarray, higher = more signal.
Molecule `COc1ccc([Si](C)(C)[C@@H]2[C@@H](CC(=O)N(CCO)Cc3ccccc3)O[C@]3(C(=O)N(C)c4ccccc43)[C@H]2C)cc1` returned a composite z-score of 0.909.
`O=c1cccc(C=Cc2ccccc2)o1` had a composite z-score of 0.121.
Consider `O=C1OCC=C[C@H]2OC34C=CCN(c5ccc6ccccc6c5)C(=O)[C@H]3N(CCCO)C(=O)[C@@H]4[C@@H]12` (stereo partly drawn), for which the composite z-score stood at 0.0114.
In turn, `COCCOC(=O)N1C(=O)[C@@]2(c3cc(C#CC4=CCCCC4)ccc31)[C@H](C(=O)N1CCc3cc(OC)c(OC)cc3C1)[C@H]1C(=O)O[C@H](c3ccccc3)[C@H](c3ccccc3)N1[C@@H]2c1ccccc1OCCO` gave a composite z-score of -0.0567.
On the same count and under the same terms, next, `COCCOC(=O)N1C(=O)[C@@]2(c3cc(C#CCC(C(=O)OC)C(=O)OC)ccc31)[C@H](c1ccccc1OCCO)N1[C@H](c3ccccc3)[C@H](c3ccccc3)OC(=O)[C@H]1[C@@H]2C(N)=O`: 0.152.
On the same count and under the same terms, next, `CC(C)OC(=O)CC(=O)CC(O)c1ccc(C#N)cc1` (stereo not drawn): 0.715; `COC(=O)[C@@]1(Cc2ccc(OC)cc2)[C@H]2c3cc(C(=O)N(C)C)n(Cc4c(OC)[nH]cc(C)c4=O)c3C[C@H]2CN1C(=O)c1ccccc1`: 1.8.
Turning to `O=C1C[C@@](C(=O)NC2CC2)(c2ccc([N+](=O)[O-])cc2)[C@@H](c2ccc(CO)cc2)N1CC12CC3CC(CC(C3)C1)C2`, the composite z-score is -0.0801.

A short description of the next assay: probe aCHRDL2 binding to arrayed compounds – biochemical, biotinylated probe, 635/667 nm fluorescence, primary screen (AID 1100). Conditions: small-molecule microarray, higher = more signal.
The molecule `COc1ccc([Si](C)(C)[C@@H]2[C@@H](CC(=O)N3CCC[C@H]3CO)O[C@]3(C(=O)N(C)c4c(Br)cc(C)cc43)[C@H]2C)cc1` displayed a composite z-score of 0.0013.
Regarding `CN(C)CCCCCCNC(=O)[C@H]1C[C@H]2C(=O)N[C@@H](CCCCN)C(=O)N2[C@H]1c1ccc(O)cc1`, the composite z-score came out at 1.71.
Still for that read-out and setting: the figure for `COCC(=C=CC[C@H](O)c1ccc(OCCO)cc1)C[C@H](O)c1cc(Cl)cc(Cl)c1O` is -0.0229; for `COc1cc(C(O)C2C=CC3C(=O)N(c4ccccc4)C(=O)C3N2Nc2ccc(C#N)cc2)cc(OC)c1OC` (stereo not drawn) it is 1.34.
`N#Cc1ccc(NN2C(C(O)c3ccc([N+](=O)[O-])cc3)C=CC3C(=O)N(c4ccccc4)C(=O)C32)cc1` (stereo not drawn): the composite z-score stood at 1.08.
Take `CC(=O)NCCCC[C@@H]1NC(=O)[C@@H]2C[C@H](C(=O)NCCCCCCNC(=O)CS)[C@H](c3ccc(O)cc3)N2C1=O`: the composite z-score worked out at 0.52.
For the molecule `CCOC(=O)C[C@H]1[C@H](OC(=O)Cc2ccc3c(c2)OCO3)[C@@H](NC(=O)c2ccc(-c3ccccc3)cc2)c2cc(OCCCO)ccc2N1C(=O)c1ccccc1`, the composite z-score was -0.228.
Molecule `O=C1O[C@@H](c2ccccc2)[C@@H](c2ccccc2)N2[C@@H](c3ccccc3OCCO)[C@]3(C(=O)Nc4ccc(C#CC5(O)CCCCCC5)cc43)[C@@H](C(=O)Nc3nc4ccccc4s3)[C@H]12` displayed a composite z-score of -0.0735.
Regarding `Cc1ccccc1C(O)C1C=CC2C(=O)N(C)C(=O)C2N1N1CCCCC1` (stereo not drawn), the composite z-score was found to be 0.906.
As to `COCCOC(=O)N1C(=O)[C@@]2(c3ccccc31)[C@H](C(=O)Nc1nc3ccccc3s1)[C@H]1C(=O)O[C@H](c3ccccc3)[C@H](c3ccccc3)N1[C@@H]2c1ccc(OCCO)cc1`, the composite z-score turned out to be 0.54.
As to `CC(C)C[C@@H]1NC(=O)[C@H]2C[C@@H](C(=O)NCCCCCNC(=O)CS)[C@@H](c3cccc(OCCO)c3)N2C1=O`, the composite z-score was -0.003.
For `COc1ccc(C#Cc2ccc3c(c2)[C@]2(C(=O)N3)[C@H](c3ccc(O)cc3)N3[C@H](c4ccccc4)[C@H](c4ccccc4)OC(=O)[C@H]3[C@@H]2C(=O)NC[C@H](O)c2ccccc2)cc1`, the composite z-score came out at 0.397.
The molecule `O=C1OCC=C[C@H]2OC34C=CCN(c5ccc(Cl)cc5)C(=O)[C@H]3N(CCCCCCO)C(=O)[C@@H]4[C@@H]12` (stereo partly drawn) had a composite z-score of 0.731.
For the molecule `C=CCOC(=O)[C@H]1[C@@H]2C(=O)O[C@@H](c3ccccc3)[C@@H](c3ccccc3)N2[C@@H](c2ccc(OCCOC(=O)[C@@H]3C[C@@H]4C(=O)N5CCC[C@H]5C(=O)N4[C@@H]3c3ccc(O)cc3)cc2)[C@]12C(=O)Nc1ccccc12`, the composite z-score was 0.0807.
The molecule `CCCC[C@H]1OB(O)C[C@H]2C1=C(C)C[C@H]1C(=O)N(Cc3ccccc3)C(=O)[C@H]12` registered a composite z-score of -0.665.
For the molecule `CCCC[C@@H]1C[C@H]1[C@@H](NC(=O)c1ccc(-c2ccccc2)cc1)c1ccc(-c2ccccc2)cc1`, the composite z-score worked out at 0.0604.
In turn, `COCC(=C=CC[C@@H](O)c1ccc(CO)o1)CCO` returned a composite z-score of -0.181.
As for `Cc1ccc(S[C@]2(C(=O)NCc3ccccc3)CC(=O)N(Cc3ccccc3Cl)[C@@H]2c2ccc(CO)cc2I)cc1`, the composite z-score is 1.13.
On the same count and under the same terms, next, `CC=CC(O)C1C=CC2C(=O)N(c3ccccc3)C(=O)C2N1Nc1ccc(C(C)C)cc1` (stereo not drawn): 0.973; `COCCOC(=O)N1C(=O)[C@@]2(c3ccccc31)[C@H](C(=O)NC[C@H](O)c1ccccc1)[C@H]1C(=O)O[C@H](c3ccccc3)[C@H](c3ccccc3)N1[C@@H]2c1ccc(OCCO)cc1`: -0.131; `[N-]=[N+]=NCc1ccccc1C[C@@]1(C(=O)NCC(O)CO)N=C(c2ccc(OCCCO)cc2)O[C@@H]1c1ccccc1CN=[N+]=[N-]` (stereo partly drawn): 0.884.
For the molecule `COc1ccc(C#Cc2ccc3c(c2)[C@]2(C(=O)N3)[C@H](C(=O)NC[C@H](O)c3ccccc3)[C@H]3C(=O)O[C@H](c4ccccc4)[C@H](c4ccccc4)N3[C@@H]2c2ccccc2OCCO)cc1`, the composite z-score was determined as 0.334.
On to `COC(=O)[C@@]1(Cc2ccccc2)[C@H]2c3cc(C(=O)N(C)C)n(Cc4cc(C)n(C)n4)c3C[C@H]2CN1C(=O)c1ccccc1`, for which the composite z-score stood at 0.947.
Turning to `C#CCN(C(/C=C/c1ccccc1)CO)C(C(=O)O)c1ccccc1` (stereo not drawn), the composite z-score was -0.447.
Consider `COc1ccc([Si](C)(C)[C@@H]2[C@@H](CCn3cc([C@H](O)c4ccccc4)nn3)O[C@]3(C(=O)N(Cc4cccc(N5CCOC5=O)c4)c4ccccc43)[C@H]2C)cc1`, for which the composite z-score worked out at 0.658.
As for `Cc1ccc(S[C@]2(C(=O)O)CC(=O)N(C3Cc4ccccc4C3)[C@@H]2c2ccc(CO)cc2I)cc1`, the composite z-score is 1.05.
For the molecule `CCOC(=O)C[C@H]1[C@H](OC(=O)c2ccc(-c3ccccc3)cc2)[C@@H](NC(=O)Cc2ccc(OC)cc2)c2cc(OCCCO)ccc2N1C(=O)c1ccc2ccccc2n1`, the composite z-score turned out to be 0.294.
For the molecule `COc1ccc([Si](C)(C)[C@@H]2[C@@H](CC(=O)N(CCO)Cc3ccccc3)O[C@]3(C(=O)N(C)c4ccccc43)[C@H]2C)cc1`, the composite z-score was determined as 0.0207.
With `O=c1cccc(C=Cc2ccccc2)o1`, the composite z-score stood at 0.756.
`O=C1OCC=C[C@H]2OC34C=CCN(c5ccc6ccccc6c5)C(=O)[C@H]3N(CCCO)C(=O)[C@@H]4[C@@H]12` (stereo partly drawn) yielded a composite z-score of 0.899.
On the same count and under the same terms, next, `COCCOC(=O)N1C(=O)[C@@]2(c3cc(C#CC4=CCCCC4)ccc31)[C@H](C(=O)N1CCc3cc(OC)c(OC)cc3C1)[C@H]1C(=O)O[C@H](c3ccccc3)[C@H](c3ccccc3)N1[C@@H]2c1ccccc1OCCO`: 0.185.
`COCCOC(=O)N1C(=O)[C@@]2(c3cc(C#CCC(C(=O)OC)C(=O)OC)ccc31)[C@H](c1ccccc1OCCO)N1[C@H](c3ccccc3)[C@H](c3ccccc3)OC(=O)[C@H]1[C@@H]2C(N)=O` yielded a composite z-score of 0.188.
The molecule `CC(C)OC(=O)CC(=O)CC(O)c1ccc(C#N)cc1` (stereo not drawn) gave a composite z-score of 1.23.
`COC(=O)[C@@]1(Cc2ccc(OC)cc2)[C@H]2c3cc(C(=O)N(C)C)n(Cc4c(OC)[nH]cc(C)c4=O)c3C[C@H]2CN1C(=O)c1ccccc1` had a composite z-score of 0.628.
Consider `O=C1C[C@@](C(=O)NC2CC2)(c2ccc([N+](=O)[O-])cc2)[C@@H](c2ccc(CO)cc2)N1CC12CC3CC(CC(C3)C1)C2`, for which the composite z-score amounted to 0.782.

The values are drawn from PubChem BioAssay.
